Records with an inconclusive call do not appear. Activity calls are given as the source filed them. Unless noted, calls come from the whole dose curve.
How the values were obtained:
[1] = Nuclear factor erythroid 2-related factor 2/antioxidant responsive element (Nrf2/ARE) small molecule agonists: qHTS cell viability counter screen in human keratinocytes (AID 1919968; active = well fitted curve in the direction sought with a large enough effect in the repeat runs; an effect the other way counts as inactive or inconclusive; note: nearly all actives have a fitted effect of over 55% in size; note: potency is the fitted concentration of half-maximal effect)
Method in brief: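 Cytotoxicity was multiplexed with the Nrf2/ARE luciferase assay in the same wells. Stably transfected HaCaT keratinocytes were treated with test compounds for 23 h at 37 C. Cell viability was then measured by CellTiter-Fluor fluorescence.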

[2] = Nuclear factor erythroid 2-related factor 2/antioxidant responsive element (Nrf2/ARE) small molecule agonists: luciferase reporter gene qHTS assay in human keratinocytes (AID 1919969); note: nearly all actives have a fitted effect of over 35% in size; note: potency is the fitted concentration of half-maximal effect
[3] = biological target: Gonadotropin-releasing hormone receptor (Homo sapiens) (UniProt P30968); test: Human gonadotropin-releasing hormone receptor (GnRHR) small molecule agonists, calcium flux assay in GnRHR-HEK293 cells (AID 1920063); note: nearly all actives have a fitted effect of over 35% in size; note: potency is the fitted concentration of half-maximal effect
Gonadotropin-releasing hormone receptor (Homo sapiens), sequence (P30968 whole entry, looked up): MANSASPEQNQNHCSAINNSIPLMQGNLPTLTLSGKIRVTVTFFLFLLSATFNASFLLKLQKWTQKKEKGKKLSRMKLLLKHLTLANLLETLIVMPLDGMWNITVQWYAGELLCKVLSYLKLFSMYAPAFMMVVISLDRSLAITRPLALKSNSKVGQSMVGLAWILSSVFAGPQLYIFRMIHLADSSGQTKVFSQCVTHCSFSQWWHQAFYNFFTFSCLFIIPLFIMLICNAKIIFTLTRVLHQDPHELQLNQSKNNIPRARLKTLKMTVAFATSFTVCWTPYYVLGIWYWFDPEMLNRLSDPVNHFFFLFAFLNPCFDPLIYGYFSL
Method in brief: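 Agonist activity was measured as intracellular calcium flux in HEK293 cells engineered to stably express human GnRHR. After dye loading for 1 hour at 37 C, compounds in DMSO were added and fluorescence was followed for 3 minutes.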

[4] = biological target: KiSS-1 receptor (Homo sapiens) (UniProt Q969F8); test: Human kisspeptin (KISS1R) small molecule agonists, calcium flux assay in KISS1R-HEK293 cells (AID 1920064; active = well fitted curve in the direction sought with a large enough effect in the repeat runs; an effect the other way counts as inactive or inconclusive)
KiSS-1 receptor (Homo sapiens), sequence (Q969F8 whole entry, looked up): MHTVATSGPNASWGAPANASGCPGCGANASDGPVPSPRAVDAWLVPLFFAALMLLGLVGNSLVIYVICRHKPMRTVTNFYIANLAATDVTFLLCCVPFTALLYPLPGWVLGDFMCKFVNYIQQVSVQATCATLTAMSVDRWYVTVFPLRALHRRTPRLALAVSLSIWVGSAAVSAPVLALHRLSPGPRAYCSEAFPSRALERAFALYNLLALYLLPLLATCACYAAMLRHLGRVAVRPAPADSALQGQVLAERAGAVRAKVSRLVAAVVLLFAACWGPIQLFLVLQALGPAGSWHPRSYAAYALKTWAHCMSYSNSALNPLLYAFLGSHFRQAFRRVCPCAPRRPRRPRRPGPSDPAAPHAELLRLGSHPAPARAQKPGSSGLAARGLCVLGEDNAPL
Method in brief: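 Agonist activity is monitored as intracellular calcium rise in engineered HEK293 cells carrying human KISS1R. Cells are dye-loaded for 1 h at 37 C before compound addition, and fluorescence is recorded for 3 min.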

[5] = G protein-coupled receptor (GPCR) small molecule agonists, calcium flux assay: HEK293 wild type cell line counter screen (AID 1920065)
Method in brief: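 Seed cells, incubate 18 h (37 C, 5% CO2); add calcium dye, 1 h at 37 C; pin-transfer compounds, ATP control or DMSO; read fluorescence 480/540 nm each second for 3 min.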

[6] = p53 small molecule agonists, cell-based qHTS assay with human liver microsomes (AID 1963577); note: potency is the fitted concentration of half-maximal effect
Method in brief: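 Fluorescence of the beta-lactamase reporter in p53RE-bla cells, detected with LiveBLAzer substrate (2 h, room temperature, dark), served as the read-out after 16 h compound exposure at 37 C with human liver microsomes and NADPH, each 0.5 mg/mL final.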

[7] = p53 small molecule agonists, cell-based qHTS assay with human liver microsomes: qHTS cell viability counter screen (AID 1963579); note: nearly all actives have a fitted effect of over 45% in size
Method in brief: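 Cytotoxicity counter screen: p53RE-bla, 4,000 cells/well; 5 h settle, 37 C/5% CO2; cpd + HLM 0.5 mg/mL + NADPH 0.5 mg/mL (final); 16 h, 37 C; CellTiter-Glo, 30 min RT, luminescence.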

[8] = p53 small molecule agonists, cell-based qHTS assay with rat liver microsomes: qHTS cell viability counter screen (AID 1963580); note: nearly all actives have a fitted effect of over 45% in size
Method in brief: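 After the beta-lactamase ratio was read, CellTiter-Glo was added to the same wells and luminescence measured at 30 min; cells had been treated 16 h at 37 C with compounds, rat liver microsomes and NADPH (0.5 mg/mL final each).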

[9] = p53 small molecule agonists, cell-based qHTS assay: qHTS cell viability counter screen (AID 1963581); note: nearly all actives have a fitted effect of over 45% in size; note: potency is the fitted concentration of half-maximal effect
Method in brief: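 Viability was counter-screened in parallel with the p53 agonist reporter by measuring intracellular ATP luminescence in the same HCT-116 p53RE-bla wells after 16 h compound treatment at 37 C.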

[10] = p53 small molecule agonists, cell-based qHTS assay (AID 1963582; active = well fitted activation curve with a large enough effect in the signal ratio in the repeat runs, not every such curve was filed as active; the % refers to the signal ratio)
Method in brief: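 Cells carrying a p53-responsive bla reporter are treated with test compounds for 16 h at 37 C; beta-lactamase activity is then detected with LiveBLAzer B/G FRET substrate after 2 h at room temperature.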

[11] = biological target: 5-hydroxytryptamine receptor 2A (Homo sapiens) (UniProt P28223); test: 5-hydroxytryptamine receptor 2A (HTR2A) small molecule antagonists, cell-based qHTS assay (AID 1963586); note: nearly all actives have a fitted effect of over 45% in size
5-hydroxytryptamine receptor 2A (Homo sapiens), sequence (P28223 whole entry, looked up): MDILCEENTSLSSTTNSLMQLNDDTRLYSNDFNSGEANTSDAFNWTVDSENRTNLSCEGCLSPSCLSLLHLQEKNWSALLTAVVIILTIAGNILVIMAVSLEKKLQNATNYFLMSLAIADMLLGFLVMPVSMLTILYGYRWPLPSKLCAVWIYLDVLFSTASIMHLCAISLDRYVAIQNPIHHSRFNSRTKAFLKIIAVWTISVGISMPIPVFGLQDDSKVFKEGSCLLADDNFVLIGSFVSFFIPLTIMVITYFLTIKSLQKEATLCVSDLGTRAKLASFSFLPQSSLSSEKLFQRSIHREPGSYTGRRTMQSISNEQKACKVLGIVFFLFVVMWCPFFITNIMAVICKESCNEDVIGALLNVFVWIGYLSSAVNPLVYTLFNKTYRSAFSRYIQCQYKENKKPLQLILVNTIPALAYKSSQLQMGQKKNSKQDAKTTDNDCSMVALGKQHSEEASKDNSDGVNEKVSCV
Method in brief: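 CHO cells stably expressing human HTR2A were plated for 18 h at 37 C, then loaded with calcium dye for 1 h. Compounds were preincubated 5 min at room temperature before DOI (4 nM solution) was added. Kinetic fluorescence was read for 3 min.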

[12] = biological target: 5-hydroxytryptamine receptor 2A (Homo sapiens) (UniProt P28223); test: 5-hydroxytryptamine receptor 2A (HTR2A) small molecule agonists, cell-based qHTS assay (AID 1963587); note: nearly all actives have a fitted effect of over 30% in size
Method in brief: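 CHO cells stably expressing human HTR2A, plated 18 h, loaded with calcium dye 1 h at 37 C. Agonist mode: compounds added and intracellular calcium fluorescence recorded kinetically for 2 min at 1 sec intervals.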

[13] = biological target: Muscarinic acetylcholine receptor M1 (Homo sapiens) (UniProt P11229); test: Cholinergic receptor muscarinic 1 (CHRM1) small molecule antagonists, cell-based qHTS assay (AID 1963588); note: nearly all actives have a fitted effect of over 40% in size; note: potency is the fitted concentration of half-maximal effect
Muscarinic acetylcholine receptor M1 (Homo sapiens), sequence (P11229 whole entry, looked up): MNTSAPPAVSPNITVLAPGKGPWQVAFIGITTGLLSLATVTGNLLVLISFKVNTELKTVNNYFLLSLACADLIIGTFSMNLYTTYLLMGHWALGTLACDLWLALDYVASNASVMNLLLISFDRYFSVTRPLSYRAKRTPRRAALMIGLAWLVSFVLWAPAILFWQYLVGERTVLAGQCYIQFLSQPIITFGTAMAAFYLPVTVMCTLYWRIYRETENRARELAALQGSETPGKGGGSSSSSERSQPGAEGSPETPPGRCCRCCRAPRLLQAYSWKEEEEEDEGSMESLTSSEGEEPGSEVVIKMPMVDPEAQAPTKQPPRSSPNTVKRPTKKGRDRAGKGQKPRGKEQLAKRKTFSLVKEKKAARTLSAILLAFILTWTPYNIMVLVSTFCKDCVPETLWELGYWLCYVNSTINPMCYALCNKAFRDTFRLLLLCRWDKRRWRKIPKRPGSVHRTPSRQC
Method in brief: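 Compounds were tested at 15 concentrations in three independent runs. Dye-loaded CHRM1-CHO cells were exposed 5 min at room temperature before stimulation by acetylcholine added at 50nM. Intracellular calcium was read kinetically on FDSS for 3 min.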

[14] = biological target: Muscarinic acetylcholine receptor M1 (Homo sapiens) (UniProt P11229); test: Cholinergic receptor muscarinic 1 (CHRM1) small molecule agonists, cell-based qHTS assay (AID 1963589); note: nearly all actives have a fitted effect of over 35% in size
Method in brief: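 Cells were plated and incubated 18 h at 37 C/5% CO2, loaded with calcium dye for 1 h at 37 C, then treated with compounds in DMSO. Fluorescence was recorded kinetically at 1 sec intervals.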

[15] = cAMP Responsive Elements (CRE) small molecule agonists, cell-based qHTS assay (AID 1963590)
Method in brief: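 Cells carrying a CRE-driven beta-lactamase reporter (HEK 293T) are seeded, incubated overnight (18 h), and treated with test compounds for 3 h at 37 C; reporter activity is then detected with a FRET substrate after 2 h at room temperature.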

[16] = cAMP Responsive Elements (CRE) small molecule antagonists, cell-based qHTS assay (AID 1963591; active = well fitted inhibition curve with a large enough effect in the signal ratio in the repeat runs, not every such curve was filed as active; the % refers to the signal ratio)
Method in brief: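 Cells (CRE-bla HEK 293T, DMEM with 10% dialyzed FBS and 25 mM HEPES) are seeded and incubated 18 h. Compounds are added with NKH477 agonist at 0.25 uM final for 3 h, then FRET substrate for 2 h.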

[17] = biological target: Beta-2 adrenergic receptor (Homo sapiens) (UniProt P07550); test: Adrenergic beta2 receptor (ADRB2) small molecule antagonists, cell-based qHTS assay (AID 1963592); note: series mostly up to about 92 µM; nearly all actives have a fitted effect of over 50% in size
Beta-2 adrenergic receptor (Homo sapiens), sequence (P07550 whole entry, looked up): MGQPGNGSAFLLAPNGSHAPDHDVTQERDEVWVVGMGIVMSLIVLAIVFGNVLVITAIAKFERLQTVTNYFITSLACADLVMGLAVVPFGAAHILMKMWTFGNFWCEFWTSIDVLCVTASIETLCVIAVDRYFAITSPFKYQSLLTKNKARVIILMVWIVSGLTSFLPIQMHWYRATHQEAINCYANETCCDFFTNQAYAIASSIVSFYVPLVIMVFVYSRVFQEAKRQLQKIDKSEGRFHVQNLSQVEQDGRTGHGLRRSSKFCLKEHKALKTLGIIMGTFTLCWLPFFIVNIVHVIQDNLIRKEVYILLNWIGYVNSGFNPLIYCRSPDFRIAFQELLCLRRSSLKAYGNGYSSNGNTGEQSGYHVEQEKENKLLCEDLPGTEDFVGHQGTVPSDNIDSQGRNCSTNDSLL
Method in brief: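 Assay format: CHO-ADRB2 cells, 18-20hr seeding at 37C/5% CO2, then compound plus 1nM isoproterenol agonist mix for 0.5hr RT. Homogeneous time-resolved fluorescence cAMP detection after 1hr, expressed as 665/615 nm ratio.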

[18] = biological target: D(2) dopamine receptor (Homo sapiens) (UniProt P14416); test: Dopamine D2 receptor (DRD2) small molecule agonists, cell-based qHTS assay (AID 1963594); note: nearly all actives have a fitted effect of over 35% in size; note: potency is the fitted concentration of half-maximal effect
D(2) dopamine receptor (Homo sapiens), sequence (P14416 whole entry, looked up): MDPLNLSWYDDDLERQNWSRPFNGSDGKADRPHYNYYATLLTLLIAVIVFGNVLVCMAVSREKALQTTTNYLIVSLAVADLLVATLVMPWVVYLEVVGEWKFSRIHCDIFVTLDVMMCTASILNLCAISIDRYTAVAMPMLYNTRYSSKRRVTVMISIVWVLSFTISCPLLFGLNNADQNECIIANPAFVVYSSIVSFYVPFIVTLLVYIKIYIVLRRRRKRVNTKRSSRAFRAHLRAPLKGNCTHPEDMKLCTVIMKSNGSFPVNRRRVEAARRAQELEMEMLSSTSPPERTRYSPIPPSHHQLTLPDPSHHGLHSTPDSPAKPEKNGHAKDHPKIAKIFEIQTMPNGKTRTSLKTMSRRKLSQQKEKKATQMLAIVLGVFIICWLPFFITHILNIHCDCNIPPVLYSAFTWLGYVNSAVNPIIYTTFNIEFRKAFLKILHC
Method in brief: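 HEK293 cells stably expressing human DRD2, pre-treated with PDE inhibitor Ro20-1724 (0.1 mM final) and compound 10 min at room temperature, then stimulated with NKH477 (200nM […]) for 30 min. cAMP read by HTRF (665/620 nm).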

[19] = biological target: D(2) dopamine receptor (Homo sapiens) (UniProt P14416); test: Dopamine D2 receptor (DRD2) small molecule antagonists, cell-based qHTS assay (AID 1963595; active = well fitted inhibition curve with a large enough effect in the signal ratio in the repeat runs, with a control signal flat; the % refers to the signal ratio; note: potency is the fitted concentration of half-maximal effect)
Method in brief: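 In this cell-based antagonist screen, compounds act for 10 min at room temperature before a 30 min challenge with 12 nM quinpirole and 200 nM NKH477. cAMP is quantified by HTRF competition in DRD2-HEK293 cells containing 0.1 mM Ro20-1724.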

[20] = p53 small molecule agonists, cell-based qHTS assay with rat liver microsomes (AID 1963578); note: potency is the fitted concentration of half-maximal effect
Method in brief: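 Cells carrying a p53 response element–beta-lactamase reporter were plated and rested 5 h, then dosed with compound in DMSO plus rat liver microsomes and NADPH, each at 0.5 mg/mL final. After 16 h at 37 C, LiveBLAzer substrate was added for 2 h.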

Measured: Potency

CCCCC(CC)COC(=O)OOC(C)(C)C (configuration not stated)
not listed: [20]
inactive: all other assays above

CCCN(CCC)C(=O)Cc1c(-c2ccc(Cl)cc2)nc2ccc(Cl)cn12
not listed: [11] | [15] | [16] | [20]
inactive: all other assays above

C#CC1(O)CCCCC1
not listed: [15] | [20]
inactive: all other assays above

Cc1cccc2sc3nncn3c12
not listed: [17] | [20]
inactive: all other assays above

ClC(Cl)C(Cl)Cl
not listed: [9] | [20]
inactive: all other assays above

CC[C@@H](CO)NC(=O)[C@@H]1C=C2c3cccc4c3c(cn4C)C[C@H]2N(C)C1
not listed: [11] | [12] | [13] | [14] | [17] | [18] | [19] | [20]
inactive: all other assays above

CNP(=O)(OC)Oc1ccc(C(C)(C)C)cc1Cl (configuration not stated)
active: [2] 48.6 µM | [6] 3.24 µM
not listed: [20]
inactive: all other assays above

CSc1ccc(C(=O)C(C)(C)N2CCOCC2)cc1
not listed: [16] | [20]
inactive: all other assays above

CC1(C)[C@H](C=C(Cl)Cl)[C@@H]1C(=O)O[C@@H](C#N)c1cccc(Oc2ccccc2)c1
not listed: [13] | [18] | [20]
inactive: all other assays above

O=[N+]([O-])c1ccc2c3c(cccc13)CC2
not listed: [13] | [16] | [20]
inactive: all other assays above

OP(O)c1ccccc1
not listed: [16] | [17] | [18] | [20]
inactive: all other assays above

NP(N)(=O)NC(=O)c1ccc(F)cc1
not listed: [11] | [12] | [17] | [20]
inactive: all other assays above

O=C(CBr)Nc1ccc(Cl)cc1C(=O)c1ccccc1F
not listed: [7] | [9] | [10] | [14] | [16]
inactive: all other assays above

CCCOC(=O)Cc1ccc(OCC(=O)N(CC)CC)c(OC)c1
active: [18] 0.282 µM
not listed: [7] | [9] | [11] | [14]
inactive: all other assays above

COC(=O)N(C(=O)N1COC2(C(=O)OC)Cc3cc(Cl)ccc3C2=N1)c1ccc(OC(F)(F)F)cc1 (configuration not stated)
not listed: [8] | [11] | [20]
inactive: all other assays above

CNCC(=O)c1ccc(O)c(O)c1
active: [3] 5.35 µM | [18] 26.6 µM | [19] 26.6 µM
not listed: [6] | [14] | [15] | [17]
inactive: all other assays above

CCCC[N+]1(C)[C@@H]2CC(OC(=O)[C@H](CO)c3ccccc3)C[C@H]1[C@@H]1O[C@@H]12 (some centres not stated)
active: [13] 3.65 µM
not listed: [9] | [12] | [17] | [20]
inactive: all other assays above

CC(C)(C)c1ccc(CSc2cnn(C(C)(C)C)c(=O)c2Cl)cc1
not listed: [6] | [10] | [15] | [16] | [18]
inactive: all other assays above

[Cl][Sb]([Cl])[Cl]
active: [2] 27.3 µM
not listed: [6] | [10] | [14] | [16]
inactive: all other assays above

CN1C2CCC(C)(C)C1CC(OC(=O)C(O)(c1cccs1)c1cccs1)C2 (configuration not stated)
not listed: [6] | [13] | [14]
inactive: all other assays above

CCCCCCCCBr
not listed: [6] | [14]
inactive: all other assays above

CC[C@H](C)[C@H]1O[C@]2(C=C[C@@H]1C)C[C@@H]1C[C@@H](C/C=C(\C)[C@@H](O[C@H]3C[C@H](OC)[C@@H](O[C@H]4C[C@H](OC)[C@@H](O)[C@H](C)O4)[C@H](C)O3)[C@@H](C)/C=C/C=C3\CO[C@@H]4[C@H](O)C(C)=C[C@@H](C(=O)O1)[C@]34O)O2
inactive: [2] | [3] | [4] | [5] | [20] | [7] | [8] | [18]
active: [1] 16.1 µM | [9] 19.1 µM

c1ccc2c(c1)[nH]c1cnccc12
active: [20] 36.4 µM
not listed: [6] | [10] | [11] | [14]
inactive: all other assays above

C[C@]12CC[C@H]3[C@@H](CCC4=CC(=O)CC[C@@]43C)[C@@H]1CC[C@@H]2C(=O)O
not listed: [6] | [15] | [16] | [17] | [18]
inactive: all other assays above

O=NN1CCN(N=O)CC1
not listed: [8] | [12] | [13] | [16] | [18] | [20]
inactive: all other assays above

CCOP(=S)(OCC)SCn1nnc2ccccc2c1=O
active: [6] 3.24 µM
not listed: [9] | [11] | [15] | [16] | [20]
inactive: all other assays above

O=C(Oc1ccc(Br)cc1)N1CCN2CCC1CC2
not listed: [6] | [13] | [18] | [19]
inactive: all other assays above

C#C[C@]1(O)C=C[C@H]2[C@@H]3CCC4=CC(=O)CC[C@@H]4[C@H]3CC[C@@]21CC
not listed: [6] | [10] | [13] | [15] | [16]
inactive: all other assays above

C=C1C[C@@H]2[C@H](CC[C@]3(C)C(=O)CC[C@@H]23)[C@@]2(C)C=CC(=O)C=C12
active: [2] 29.8 µM
not listed: [6] | [15] | [16] | [17]
inactive: all other assays above

Source: PubChem BioAssay (Tox21)
